The whole screen tested about 5,500 compounds, of which about 2,000 (36%) were called active. Inconclusive results (about 18%) are left out. Cut-off read from the data, not from the text of the source: active = normalized growth mostly below about 0.91 (no sharp cut-off); inconclusive = no clear call, values can overlap the other calls; inactive = mostly above about 0.92. The list shows a part of the results.
Assay: chemical genetic growth profiling, strain panel (AID 1159580);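 note: tested at 20 µM; growth read once vehicle control cultures reached saturation at 30 °C; 1 = growth at the plate median or of vehicle wells; lower values mean less growth of the strain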
Details: growth OD
[1] = S. cerevisiae deletion strains, locus YBR229C, strain ROT2, stronger effect = lower value
[2] = S. cerevisiae deletion strains, locus YDL101C, strain DUN1, stronger effect = lower value
[3] = S. cerevisiae deletion strains, locus YDR150W, strain NUM1, stronger effect = lower value
[4] = S. cerevisiae deletion strains, locus YEL061C, strain CIN8, stronger effect = lower value
[5] = S. cerevisiae deletion strains, locus YHR030C, strain SLT2, stronger effect = lower value
[6] = S. cerevisiae deletion strains, locus YHR087W, strain rtc3, stronger effect = lower value
[7] = S. cerevisiae deletion strains, locus YJR043C, strain POL32, stronger effect = lower value
[8] = S. cerevisiae deletion strains, locus YJR075W, strain HOC1, stronger effect = lower value
[9] = S. cerevisiae deletion strains, locus YLR039C, strain RIC1, stronger effect = lower value
[10] = S. cerevisiae deletion strains, locus YLR058C, strain SHM2 (second series), stronger effect = lower value
[11] = S. cerevisiae deletion strains, locus YLR085C, strain ARP6, stronger effect = lower value
[12] = S. cerevisiae deletion strains, locus YLR262C, strain YPT6, stronger effect = lower value
[13] = S. cerevisiae deletion strains, locus YML094W, strain GIM5, stronger effect = lower value
[14] = S. cerevisiae deletion strains, locus YMR219W, strain ESC1, stronger effect = lower value
[15] = S. cerevisiae deletion strains, locus YMR263W, strain SAP30, stronger effect = lower value
[16] = S. cerevisiae deletion strains, locus YMR307W, strain GAS1, stronger effect = lower value
[17] = S. cerevisiae deletion strains, locus YNL153C, strain GIM3, stronger effect = lower value
[18] = S. cerevisiae deletion strains, locus YNL298W, strain CLA4 (second series), stronger effect = lower value
[19] = S. cerevisiae deletion strains, locus YNL322C, strain KRE1, stronger effect = lower value
[20] = S. cerevisiae deletion strains, locus YNR030W, strain Alg12, stronger effect = lower value
[21] = S. cerevisiae deletion strains, locus YPL055C, strain LGE1, stronger effect = lower value
[22] = S. cerevisiae deletion strains, locus YPL241C, strain CIN2, stronger effect = lower value
[23] = S. cerevisiae deletion strains, locus YPR135W, strain CTF4, stronger effect = lower value
[24] = S. cerevisiae strains, strain wild type, stronger effect = lower value

Measured: normalized growth

O=c1[nH]cnc2ccc(Br)cc12
inactive: [1] 1.01 | [2] 0.98 | S. cerevisiae deletion strains, locus YDL134C, strain PPH21, stronger effect = lower value 1.01 | [3] 0.918 | [4] 0.998 | S. cerevisiae deletion strains, locus YGR078C, strain PAC10, stronger effect = lower value 1 | [5] 0.994 | [6] 1.01 | S. cerevisiae deletion strains, locus YJL187C, strain SWE1, stronger effect = lower value 1.01 | [7] 1.02 | [8] 1.01 | S. cerevisiae deletion strains, locus YKL190W, strain CNB1, stronger effect = lower value 1.01 | [9] 1.02 | [10] 1.01 | [11] 1.01 | [12] 1.01 | [13] 0.98 | [14] 1.01 | [15] 0.949 | [16] 1.02 | [17] 1 | [18] 1.04 | [19] 1.01 | [20] 1.01 | [21] 0.921 | [22] 1.01 | [23] 0.97 | [24] 1

O=c1[nH]c(-c2cc(Br)cs2)nc2ccc(Cl)cc12
active: [14] 1.13 [resistant]
inactive: S. cerevisiae deletion strains, locus YAL013W, strain DEP1, stronger effect = lower value 1.01 | [1] 1.01 | [2] 1 | [3] 0.938 | [4] 1.01 | [5] 1.03 | [6] 1.04 | [7] 1.01 | [8] 1.06 | [9] 1.1 | [10] 1 | [11] 1.06 | [12] 1.07 | [13] 1.04 | [15] 0.954 | [16] 1.06 | [17] 1.04 | [18] 1.04 | [19] 1.01 | [20] 1.04 | [21] 0.896 | [22] 0.999 | [23] 1.07 | [24] 1.02

O=C(NC(Cc1cc(=O)[nH]c2ccccc12)C(=O)O)c1ccc(Cl)cc1 (centres undefined)
inactive: S. cerevisiae deletion strains, locus YAL021C, strain ccr4, stronger effect = lower value 1.01 | S. cerevisiae deletion strains, locus YAL026C, strain drs2, stronger effect = lower value 1 | S. cerevisiae deletion strains, locus YAL030W, strain snc1, stronger effect = lower value 1 | S. cerevisiae deletion strains, locus YBL061C, strain skt5, stronger effect = lower value 1 | S. cerevisiae deletion strains, locus YBR009C, strain hhf1, stronger effect = lower value 1.01 | S. cerevisiae deletion strains, locus YBR023C, strain chs3, stronger effect = lower value 1.01 | S. cerevisiae deletion strains, locus YBR171W, strain sec66, stronger effect = lower value 0.992 | S. cerevisiae deletion strains, locus YBR231C, strain swc5, stronger effect = lower value 0.994 | S. cerevisiae deletion strains, locus YBR279W, strain paf1, stronger effect = lower value 0.997 | S. cerevisiae deletion strains, locus YCL011C, strain gbp2, stronger effect = lower value 1 | S. cerevisiae deletion strains, locus YCL016C, strain dcc1, stronger effect = lower value 0.994 | S. cerevisiae deletion strains, locus YCL061C, strain MRC1, stronger effect = lower value 0.994 | S. cerevisiae deletion strains, locus YCL069W, strain vba3, stronger effect = lower value 1 | S. cerevisiae deletion strains, locus YCR088W, strain abp1, stronger effect = lower value 0.994 | S. cerevisiae deletion strains, locus YDL005C, strain med2, stronger effect = lower value 1 | S. cerevisiae deletion strains, locus YDL040C, strain nat1, stronger effect = lower value 1 | S. cerevisiae deletion strains, locus YDR001C, strain nth1, stronger effect = lower value 0.997 | S. cerevisiae deletion strains, locus YDR069C, strain doa4, stronger effect = lower value 1 | S. cerevisiae deletion strains, locus YDR137W, strain rgp1, stronger effect = lower value 0.969 | S. cerevisiae deletion strains, locus YDR159W, strain sac3, stronger effect = lower value 1.01 | S. cerevisiae deletion strains, locus YDR195W, strain ref2 0.972 | S. cerevisiae deletion strains, locus YDR297W, strain sur2, stronger effect = lower value 1.01 | S. cerevisiae deletion strains, locus YDR334W, strain swr1, stronger effect = lower value 1.02 | S. cerevisiae deletion strains, locus YDR335W, strain msn5, stronger effect = lower value 1 | S. cerevisiae deletion strains, locus YDR392W, strain spt3, stronger effect = lower value 1.03 | S. cerevisiae deletion strains, locus YEL003W, strain gim4, stronger effect = lower value 0.998 | S. cerevisiae deletion strains, locus YEL037C, strain rad23, stronger effect = lower value 0.982 | S. cerevisiae deletion strains, locus YEL061C, strain CIN8 (second series), stronger effect = lower value 1 | S. cerevisiae deletion strains, locus YER015W, strain faa2, stronger effect = lower value 1.01 | S. cerevisiae deletion strains, locus YER016W, strain bim1, stronger effect = lower value 1 | S. cerevisiae deletion strains, locus YER111C, strain swi4, stronger effect = lower value 0.999 | S. cerevisiae deletion strains, locus YER155C, strain BEM2 (second series), stronger effect = lower value 1 | S. cerevisiae deletion strains, locus YFR010W, strain ubp6, stronger effect = lower value 0.995 | S. cerevisiae deletion strains, locus YGL167C, strain pmr1, stronger effect = lower value 1.01 | S. cerevisiae deletion strains, locus YGL173C, strain kem1, stronger effect = lower value 1.01 | S. cerevisiae deletion strains, locus YGL227W, strain vid30, stronger effect = lower value 1 | S. cerevisiae deletion strains, locus YGL240W, strain doc1, stronger effect = lower value 0.998 | S. cerevisiae deletion strains, locus YGL253W, strain hxk2, stronger effect = lower value 1 | S. cerevisiae deletion strains, locus YHR013C, strain ard1, stronger effect = lower value 1 | S. cerevisiae deletion strains, locus YHR027C, strain rpn1, stronger effect = lower value 0.996 | [5] 0.993 | S. cerevisiae deletion strains, locus YHR079C, strain IRE1, stronger effect = lower value 0.99 | S. cerevisiae deletion strains, locus YHR142W, strain chs7, stronger effect = lower value 0.986 | S. cerevisiae deletion strains, locus YJL092W, strain hpr5, stronger effect = lower value 0.998 | S. cerevisiae deletion strains, locus YJL095W, strain BCK1 (second series), stronger effect = lower value 0.997 | S. cerevisiae deletion strains, locus YJL095W, strain BCK1, stronger effect = lower value 0.988 | S. cerevisiae deletion strains, locus YJL115W, strain asf1, stronger effect = lower value 1 | S. cerevisiae deletion strains, locus YJL129C, strain trk1, stronger effect = lower value 1 | S. cerevisiae deletion strains, locus YJL154C, strain vps35, stronger effect = lower value 1 | S. cerevisiae deletion strains, locus YJL164C, strain tpk1, stronger effect = lower value 1 | S. cerevisiae deletion strains, locus YJL166W, strain qcr8, stronger effect = lower value 0.995 | S. cerevisiae deletion strains, locus YJR066W, strain TOR1, stronger effect = lower value 0.913 | S. cerevisiae deletion strains, locus YKL160W, strain elf1, stronger effect = lower value 0.998 | S. cerevisiae deletion strains, locus YKR026C, strain gcn3, stronger effect = lower value 0.994 | S. cerevisiae deletion strains, locus YKR091W, strain srl3, stronger effect = lower value 1 | S. cerevisiae deletion strains, locus YLL001W, strain dnm1, stronger effect = lower value 0.997 | S. cerevisiae deletion strains, locus YLL026W, stronger effect = lower value 1 | S. cerevisiae deletion strains, locus YLL041C, strain sdh2, stronger effect = lower value 0.997 | S. cerevisiae deletion strains, locus YLR027C, strain aat2, stronger effect = lower value 0.994 | S. cerevisiae deletion strains, locus YLR113W, strain HOG1, stronger effect = lower value 0.995 | S. cerevisiae deletion strains, locus YLR221C, strain rsa3, stronger effect = lower value 0.999 | S. cerevisiae deletion strains, locus YLR258W, strain gsy2, stronger effect = lower value 1 | S. cerevisiae deletion strains, locus YLR262C, strain YPT6 (second series), stronger effect = lower value 1 | S. cerevisiae deletion strains, locus YLR320W, strain mms22, stronger effect = lower value 0.996 | S. cerevisiae deletion strains, locus YLR342W, strain FKS1, stronger effect = lower value 0.991 | S. cerevisiae deletion strains, locus YLR357W, strain rsc2, stronger effect = lower value 0.993 | S. cerevisiae deletion strains, locus YLR370C, strain arc18, stronger effect = lower value 1 | S. cerevisiae deletion strains, locus YLR384C, strain iki3, stronger effect = lower value 0.998 | S. cerevisiae deletion strains, locus YML120C, strain ndi1, stronger effect = lower value 1 | S. cerevisiae deletion strains, locus YMR058W, strain fet3, stronger effect = lower value 1.01 | S. cerevisiae deletion strains, locus YMR125W, strain sto1, stronger effect = lower value 1.01 | S. cerevisiae deletion strains, locus YMR129W, stronger effect = lower value 0.983 | S. cerevisiae deletion strains, locus YMR205C, strain PFK2, stronger effect = lower value 0.997 | S. cerevisiae deletion strains, locus YMR231W, strain pep5, stronger effect = lower value 1.01 | S. cerevisiae deletion strains, locus YNL071W, strain lat1, stronger effect = lower value 1.01 | S. cerevisiae deletion strains, locus YNL183C, strain NPR1, stronger effect = lower value 0.934 | S. cerevisiae deletion strains, locus YNL209W, strain ssb2, stronger effect = lower value 1 | S. cerevisiae deletion strains, locus YNL248C, strain rpa49, stronger effect = lower value 0.994 | S. cerevisiae deletion strains, locus YNL322C, strain KRE1 (second series), stronger effect = lower value 0.992 | S. cerevisiae deletion strains, locus YNR049C, strain mso1, stronger effect = lower value 0.986 | S. cerevisiae deletion strains, locus YOR001W, strain rrp6, stronger effect = lower value 0.988 | S. cerevisiae deletion strains, locus YOR070C, strain gyp1, stronger effect = lower value 1.01 | S. cerevisiae deletion strains, locus YOR080W, strain dia2, stronger effect = lower value 0.998 | S. cerevisiae deletion strains, locus YOR083W, strain WHI5, stronger effect = lower value 1 | S. cerevisiae deletion strains, locus YOR106W, strain vam3, stronger effect = lower value 0.993 | S. cerevisiae deletion strains, locus YOR231W, strain MKK1, stronger effect = lower value 0.988 | S. cerevisiae deletion strains, locus YOR265W, strain rbl2, stronger effect = lower value 1 | S. cerevisiae deletion strains, locus YOR270C, strain vph1, stronger effect = lower value 1.03 | S. cerevisiae deletion strains, locus YOR290C, strain snf2, stronger effect = lower value 1.01 | S. cerevisiae deletion strains, locus YPL051W, strain arl3, stronger effect = lower value 1.01 | S. cerevisiae deletion strains, locus YPL078C, strain atp4, stronger effect = lower value 0.999 | S. cerevisiae deletion strains, locus YPL106C, strain sse1, stronger effect = lower value 1.01 | S. cerevisiae deletion strains, locus YPL240C, strain hsp82, stronger effect = lower value 0.982 | S. cerevisiae deletion strains, locus YPL256C, strain CLN2, stronger effect = lower value 1.01

Brc1c(NC2=NCCN2)ccc2nccnc12
inactive: S. cerevisiae deletion strains, locus YAL040C, strain CLN3, stronger effect = lower value 1.01 | S. cerevisiae deletion strains, locus YCL061C, strain MRC1 (second series), stronger effect = lower value 1 | S. cerevisiae deletion strains, locus YDR363W, strain ESC2, stronger effect = lower value 1 | S. cerevisiae deletion strains, locus YER002W, strain NOP16, stronger effect = lower value 1.01 | S. cerevisiae deletion strains, locus YGR229C, strain SMI1, stronger effect = lower value 1.01 | [16] 0.994 | S. cerevisiae deletion strains, locus YNL175C, strain NOP13, stronger effect = lower value 0.989 | S. cerevisiae deletion strains, locus YNL197C, strain WHI3, stronger effect = lower value 0.981 | S. cerevisiae deletion strains, locus YNL224C, strain SQS1, stronger effect = lower value 0.994 | [19] 1 | S. cerevisiae deletion strains, locus YOR083W, strain WHI5 (second series), stronger effect = lower value 1 | [22] 1
